From PubChem BioAssay
CHX counter: counter-screen hit for Shiga toxin inhibitors, cycloheximide | cell reporter, cycloheximide protein synthesis inhibition counterscreen | AID 2314 | 300,000 tested, 12% active | max response, %; in the data active means max response mostly above about 13%, no sharp cut-off; inactive means mostly below about 14%; further: read at 38.3 µM for the half of the compounds with a filed dose; 0% is about no effect
LmPK inh: blocks Leishmania mexicana pyruvate kinase activity; purified LmPK, Kinase-Glo ATP luminescence, 1 h; Potency, µM (highest dose often 57.5 µM), inactives show top-dose activity change, negative = inhibition, actives largely listed as inhibitors; Q27686; 290,000 tested, 0.37% active; AID 1721; further: potency means the concentration at half of the fitted maximal effect; on the % scale 0 is the no-effect control and ±100 the full control effect
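0.1 nM LmPK, 0.5 mM PEP, 0.1 mM ADP; 50 mM imidazole pH 7.2, 7 mM MgCl2, 50 mM KCl; 1 h RT. Kinase-Glo luminescence readout, normalized to no-enzyme (full inhibition) and uninhibited wells.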
Shiga toxin inh: inhibitors of Shiga toxin in Vero cells; Vero cells, Shiga toxin protein synthesis inhibition reporter; inhibition, % at 38.7 µM; 290,000 tested, 9.2% active; in the data active means inhibition mostly above about 28%, no sharp cut-off; inactive means mostly below about 43%; further: 0% is about no effect
FBPA Giardia inh: inhibitors of Giardia lamblia fructose-1,6-bisphosphate aldolase | Potency, µM (titrated, usually from 59.6 µM), for the others: top-dose activity, negative = inhibition, most hits filed as inhibitors | purified Giardia FBPA | A8B2U2 | 290,000 tested, 0.71% active | AID 2451; further: potency means the concentration at half of the fitted maximal effect; on the % scale 0 is the no-effect control and ±100 the full control effect; nearly all actives have a fitted effect of over 55% in size
Target sequence (A8B2U2 whole entry, looked up): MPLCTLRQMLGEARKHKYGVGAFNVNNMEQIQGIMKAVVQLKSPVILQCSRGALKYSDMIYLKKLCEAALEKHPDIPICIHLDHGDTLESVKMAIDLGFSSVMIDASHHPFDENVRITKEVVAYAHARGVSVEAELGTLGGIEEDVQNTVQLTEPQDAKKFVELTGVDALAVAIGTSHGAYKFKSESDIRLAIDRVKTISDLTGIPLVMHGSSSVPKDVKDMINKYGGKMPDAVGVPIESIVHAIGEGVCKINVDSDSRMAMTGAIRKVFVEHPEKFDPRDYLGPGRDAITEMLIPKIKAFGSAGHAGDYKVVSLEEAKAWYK
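Giardia FBPA (40 nM reagent) was preincubated 10 min at RT with compound (up to 57.5 uM final), then substrate plus GAPDH/TPI/NAD/arsenate coupling system with diaphorase/resazurin was added; resorufin fluorescence (525/598 nm) was read after 20 min.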
Tb PYK inh: T. brucei pyruvate kinase inhibition | Q57TT1 | TbPYK enzyme, Kinase-Glo Plus ATP luminescence, 45 min | Potency, µM (doses to about 76.8 µM), without a hit: at the top dose activity, negative = inhibition, most hits filed as inhibitors | 410,000 tested, 0.12% active; further: potency means the concentration at half of the fitted maximal effect; on the % scale 0 is the no-effect control and ±100 the full control effect; nearly all actives have a fitted effect of over 50% in size
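Screened from lowest to highest concentration, compounds were pinned into TbPYK/substrate mixtures, and ADP (130 uM final) was added. Plates sat at room temperature for 45 min prior to Kinase-Glo Plus detection by luminescence.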
RE007 growth inh: less growth of the S. pombe RE007 Vpr strain; S. pombe RE007 Vpr strain, BacTiter-Glo ATP luminescence, 24 h; Potency, µM (titrated, usually from 92.2 µM), without a hit: top-dose activity change, negative = less growth, hits mostly inhibitors; 360,000 tested, 0.21% active; AID 651644; active means well fitted falling curve with a large enough effect; inconclusive means small, poorly fitted or top-dose-only effect; inactive means no such curve, though single readings can be large or run the other way; further: potency means the concentration at half of the fitted maximal effect; on the % scale 0 is the no-effect control and ±100 the full control effect; nearly all actives have a fitted effect of over 50% in size
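Fission yeast RE007 carrying one integrated HIV-1 vpr copy, seeded at OD 0.01 in PMG+AL medium with 23 nL pinned compound. Grown 24 h at 30 degrees; viability read by BacTiter-Glo luminescence after 5 min.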
An asterisk follows results filed as active; ? = inconclusive; / = no result given; + = active, no number; [ ] = remark or other dose. Many of the other results were omitted from the sample, so hits are more common in it than they were. Unless noted, the call rests on the fitted dose curve; in most records, active means well fitted curve in the direction sought with a large enough effect; inconclusive means small, poorly fitted or top-dose-only effect, or another doubt; inactive means no such curve, though single readings can be large; an effect the other way counts as inactive or inconclusive.

SMILES | CHX counter | LmPK inh | Shiga toxin inh | FBPA Giardia inh | Tb PYK inh | RE007 growth inh
COc1ccc(C2Cc3ccccc3C(=O)O2)cc1 (stereo unspecified) | 19 | 3% | + | 0% | -2% | -4%
O=C(CN1C(=O)COc2ccc(Cl)cc21)Nc1ccc(F)cc1 | / | / | / | / | -1% | /
O=C(CCCSc1ccc(Cl)cc1)Nc1ccccc1O | 27* | -8% | 31 | 4% | 7% | 35µM*
Cc1nc(-c2ccc(Cl)cc2)sc1C1(C)CC(c2ccc(F)cc2)=NO1 (stereo unspecified) | 25* | -1% | 47* | -5% | 3% | -10%
CC1(C)OC(C(O)(c2cccc3c2oc2ccccc23)c2cccc3c2oc2ccccc23)C(C(O)(c2cccc3c2oc2ccccc23)c2cccc3c2oc2ccccc23)O1 (stereo unspecified) | / | / | / | -1%[12.9 µM] | / | /
COC(=O)N/N=C/c1c(C)nn(-c2cccc(Cl)c2)c1Cl | 49* | -1% | 55* | -3% | 14% | 47%
O=S(=O)(/C(=C\c1ccc(C(F)(F)F)cc1)c1nc2ccccc2[nH]1)c1ccccc1 | / | / | / | / | -3% | -22%
CC(=O)Oc1ccc(/C=C2/CCc3ccccc3C2=O)cc1 | 16* | 14µM* | 16 | 3% | ? | ?
Cc1ccccc1-c1cc(Nc2ccc(F)cc2)ncn1 | / | / | / | -6% | / | /
O=C(O)c1ccccc1-c1nc2ccccc2[nH]1 | 1 | -17% | 39 | -14% | 0% | 9%
O=c1[nH]c2ccccc2nc1/C=C/c1ccc(Cl)cc1 | 37* | -2% | 69* | 5% | -24% | -8%
Clc1c(-c2nnc3n2CCC3)sc2ccccc12 | 15* | 0% | 50 | 10% | 6% | ?
CCNC(=O)OCc1cn(-c2ccccc2)nn1 | 14 | -2% | 30 | 1% | 2% | 36%
COc1cc2nc(NCCc3cccc(C)c3)n3nc(-c4ccccc4)nc3c2cc1OC | / | / | / | / | 1% | /
O=C(CSc1ccc(-c2ccccn2)nn1)c1ccccc1 | 49* | 12% | 87* | ? | 4% | -24%
CCOc1ccc(N2C(=O)CC(N3CCN(C(=O)CN4CCCC4)CC3)C2=O)cc1 (stereo unspecified) | -2 | -1% | -6 | 5% | -12% | -16%
COc1ccccc1CNC(=O)C1CCC(CNc2c(N3CCC(C)CC3)c(=O)c2=O)CC1 (stereo unspecified) | 2 | -6% | 3 | 3% | 1% | -4%
COc1ccc(-c2csc(NC(=O)C3COc4ccccc4O3)n2)cc1OC (stereo unspecified) | -1 | 6% | -4 | -11% | -1% | -5%
CCOC=C1SC(=S)N(c2ccccc2OC)C1=O | / | / | / | / | 3% | -17%
COc1ccc(C(C#N)=C2C=CC(=NO)C=C2)cc1 | 18* | -4% | -3 | 0% | -15% | ?
Cc1ccc(NC(=O)/C=C/c2ccccc2Cl)cc1Cl | / | / | / | / | 1% | /
CCOC(=O)[C@H]1[C@H]2COc3ccc(Br)cc3[C@H]2N2C(=O)CN(Cc3ccc(Cl)cc3)C(=O)[C@@]12C | / | / | / | / | 1% | 2%
c1ccc(Oc2cc(-n3cncn3)ncn2)cc1 | 15 | -15% | 39* | 4% | -5% | -29%
COc1ccc(OC)c(NC(=O)c2cc(-c3cc(C)ccc3O)n[nH]2)c1 | -2 | 5% | 36 | 7% | 5% | -2%
COc1ccccc1N1CCN(c2csc3ccccc3c2=O)CC1 | / | / | / | / | -11% | /
SMILES | CHX counter | LmPK inh | Shiga toxin inh | FBPA Giardia inh | Tb PYK inh | RE007 growth inh
O=C(/C=C/c1ccco1)Nc1ccc(Oc2ccc(Cl)cc2)cc1 | -3 | 0% | 0 | -8% | -4% | ?
COc1ccc(-c2noc(CN(C(=O)COc3cc(C)c(Br)c(C)c3)C(C)C)n2)cc1 | / | / | / | / | -9% | /
CCOc1ccc(CNC(=S)NCc2ccc(OCC)cc2)cc1 | 11* | -3% | 9 | 5% | -2% | 1%
COc1ccc(C(C)NC(=O)Nc2ccc(C(C)=O)cc2)cc1OC (stereo unspecified) | 23* | -3% | 23 | / | 4% | 1%
CC(=O)Nc1ccc(S(=O)(=O)Oc2ccc(C=O)cc2)cc1 | -2 | 1% | -4 | 5% | -10% | /
CCCCCC(=O)Nc1ccc(-c2csc(C)n2)cc1 | 46* | 1% | 77* | -11% | 11% | -16%
Cc1c2c(nc3ccccc13)CCC(C(C)(C)C)C2 (stereo unspecified) | 26* | -1% | 62* | -2% | 1% | -29%
Cc1c(C(=O)NCc2ccccc2CN2CCCC2)oc2c(F)cccc12 | / | / | / | / | -11% | -8%
Cc1ccc(/C=N/N2CCN(c3ccccc3)CC2)cc1 | 19* | -3% | 46 | 2% | -3% | -4%
CCN(CC)S(=O)(=O)c1cc(C(=O)NC2=NCCS2)ccc1Cl | 1 | 9% | -2 | -1% | 2% | -8%
CCOc1ccccc1NC(=O)Nc1ccc2c(c1)CCC2 | 39* | -13% | 54* | / | -9% | -1%
O=C1CCC(CCC(=O)N2CCCC(C(=O)c3cccc(C(F)(F)F)c3)C2)=NN1 (stereo unspecified) | 11* | 1% | 15 | 9% | -4% | 3%
Cc1c(C(=O)OCC(=O)N(C)Cc2ccc(Cl)cc2)oc2ccccc12 | / | / | / | / | 4% | 2%
O=C(O)c1cccc(NC(=S)NC(=O)c2ccc(-c3ccccc3)cc2)c1 | 46* | 0% | 143* | 0% | 6% | 67%
CNC(=S)Nc1cccc(C(C)=O)c1 | 2 | 4% | 15 | -1% | 4% | 16%
Nc1nc(OCC(F)(F)F)cc(Oc2ccccc2F)n1 | 22* | -2% | 80* | -5% | 2% | -8%
Cc1cc2nc3c(=O)[nH]c(=O)[nH]c3nc2c([N+](=O)[O-])c1N | -2 | 3% | -12 | 5µM* | -7% | -15%
O=C(NCc1ccc(Br)cc1)OC1CC2CC1[C@H]1CCCCN1C2=O (stereo partly specified) | / | / | / | / | 2% | -9%
CCOc1cc(CNc2ccc3c(c2)CCC3)ccc1O | 34* | -2% | 19 | -25% | -6% | -12%
c1cnc2nc3c4ccccc4c4ccccc4c3nc2c1 | / | / | / | / | 1% | 0%
Cc1ccc(C(C)C)c(OCC(=O)Nc2cc(-c3nc4ccccc4[nH]3)ccc2C)c1 | / | / | / | / | -4% | /
O=C(Nc1nn(Cc2ccc(Cl)cc2)cc1Br)c1ccc(COc2ccccc2Cl)o1 | -1 | 0% | -24 | -4% | 4% | -6%
CN(C1CCCCC1)S(=O)(=O)c1ccc(F)c(C(=O)Nc2ccc(C(F)(F)F)cc2)c1 | / | / | / | / | 1% | /
C/C(CC(=O)Nc1ccc(Cl)cc1C(F)(F)F)=N\NC(=O)c1cccs1 | 54* | 4% | 91* | -17% | 2% | 12%
Cc1nn(Cc2c(Cl)cccc2Cl)c(Cl)c1/C=N/NC(=O)c1cccnc1 | 16* | -3% | 41* | -1% | -2% | 9%
O=C(/C=C/c1ccco1)Nc1nc(-c2ccccc2)cs1 | 86* | -3% | 118* | -10% | -1% | -25%
CC(=O)c1ccc(C(=O)N2CCCC(CNC(=O)c3ccccc3Cl)C2)cc1 (stereo unspecified) | 15* | 0% | 19 | 5% | 0% | 0%
COc1ccc2[nH]c(=O)c(-c3noc(-c4ccccc4)n3)cc2c1 | 66* | 2% | 106* | -3% | 1% | -1%
